# Source: PubChem
# PI4K2A inh: PI4K2A (human) kinase inhibition | activity change, negative = inhibition, % at 76.9 µM | Q9BTU6 | AID 1346378 | purified PI4K2A, ADP-Glo luminescence, 1 h; hits give low values | hit rate 0.13% among 420,000; in the data active = activity change below about -50%; inconclusive = mostly about -30% to -49%;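 note: -100% = wells without enzyme as full effect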
#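 Compounds are screened against recombinant PI4K2A using PI as substrate and ATP, the latter dispensed at 300 microM. Reactions run one hour at ambient temperature before ADP-Glo detection; full inhibition defined by wells lacking enzyme.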
# GCN5L2 inh: blocks human GCN5L2 histone acetyltransferase; GCN5L2 HAT assay, ThioGlo1 CoA-SH fluorescence; Potency, µM (doses to about 58.9 µM), for inactives: at the highest dose activity change, negative = inhibition, hits mostly inhibitors; hit rate 0.21% among 390,000; AID 504327; note: potency is the fitted concentration of half-maximal effect
#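 Preincubate 20nM GCN5L2 with compound 15 min, RT → add 50uM ThioGlo1 + 75uM H3(1-25) + 70uM acetyl-CoA → read fluorescence 0 and 20 min. Primary qHTS; fluorescent artifacts likely.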
# VDR inhibitor: inhibitors of human vitamin D receptor; VDR-SRC2-3 peptide fluorescence polarization, 2 h; Potency, µM, without a hit: max response, negative = inhibition, most hits filed as inhibitors; hit rate 0.93% among 400,000; note: potency is the fitted concentration of half-maximal effect
#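 VDR–SRC2-3 interaction, FP format. Cmpds 23 nl via pintool, brief spin, 2 h ambient incubation.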
# GLS inh: blocks human kidney-isoform glutaminase activity; O94925; hit rate 0.21% among 410,000; AID 624170; Potency, µM (series often up to 45.5 µM), for inactives: top-dose activity change, negative = inhibition, actives largely listed as inhibitors; GLS enzymatic activity, qHTS titration; note: potency is the fitted concentration of half-maximal effect
# Target sequence (O94925 whole entry, looked up, canonical isoform): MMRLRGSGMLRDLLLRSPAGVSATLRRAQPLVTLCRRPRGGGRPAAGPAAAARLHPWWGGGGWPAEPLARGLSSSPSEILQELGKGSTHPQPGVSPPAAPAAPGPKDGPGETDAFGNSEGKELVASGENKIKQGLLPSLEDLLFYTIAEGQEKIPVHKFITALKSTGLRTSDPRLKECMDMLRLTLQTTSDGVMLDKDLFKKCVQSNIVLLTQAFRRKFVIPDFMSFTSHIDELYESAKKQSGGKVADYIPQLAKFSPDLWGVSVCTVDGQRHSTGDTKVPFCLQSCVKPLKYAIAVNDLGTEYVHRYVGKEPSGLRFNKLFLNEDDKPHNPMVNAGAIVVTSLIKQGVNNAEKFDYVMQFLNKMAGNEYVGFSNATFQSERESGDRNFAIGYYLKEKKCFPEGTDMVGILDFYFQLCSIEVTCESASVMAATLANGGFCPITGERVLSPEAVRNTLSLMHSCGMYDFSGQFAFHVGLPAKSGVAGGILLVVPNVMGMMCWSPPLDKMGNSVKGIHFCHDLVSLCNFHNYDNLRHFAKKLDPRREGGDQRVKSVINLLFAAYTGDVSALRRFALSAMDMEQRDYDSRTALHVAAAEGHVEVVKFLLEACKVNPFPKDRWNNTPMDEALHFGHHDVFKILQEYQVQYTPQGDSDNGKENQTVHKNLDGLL
#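 hKGA in 45 mM KH2PO4 (pH 8.2), 0.02% Tween-20 with compound, then 1mM L-Glutamine (stock as added) plus glutamate oxidase/HRP/Amplex red coupling mix. Fluorescence read initially and after 30 min at RT; signal change reflects glutamate formation.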
# PLK1 PBD block: blocks phosphopeptide binding to human PLK1 polo-box domain; P53350; Plk1 PBD binding of FITC phosphopeptide, fluorescence polarization; Potency, µM, inactives show max response, negative = inhibition, usual class: inhibitors; hit rate 2.8% among 360,000; note: potency is the fitted concentration of half-maximal effect; series mostly up to about 57 µM; nearly all actives have a fitted effect of over 65% in size
# Starred values were filed as active, the others as inactive; i = inactive; ? = inconclusive; / = not tested or not shown; ! = repeats disagree; [ ] = another dose, or the depositor's remark. Hits are enriched below; roughly 3.1% of the tested compounds scored in any of these assays. Unless noted, calls come from the whole dose curve; as a rule, active = well fitted curve in the direction sought with a large enough effect; inconclusive = small, poorly fitted or top-dose-only effect, or another doubt; inactive = no such curve, though single readings can be large; an effect the other way counts as inactive or inconclusive. Unless noted, % is set by controls: 0 for no effect and ±100 for the full control effect.
SMILES,PI4K2A inh,GCN5L2 inh,VDR inhibitor,GLS inh,PLK1 PBD block
c1ccc(Cc2nnc3sc(-c4ccc5c(c4)OCO5)nn23)cc1,-4,/,-20%,-13%,20µM*
O=C(COC(=O)COc1ccccc1)Nc1ncc([N+](=O)[O-])s1,-4,-9%,?,4%,17µM*
COc1ccc(CCNC(=O)CSCc2ccc([N+](=O)[O-])cc2)cc1OC,-9,3%,?,?,9.5µM*
Cc1ccc([C@H]2C(C(=O)O)=CC[C@@H](c3ccc(C(C)C)cc3)N2S(=O)(=O)c2ccc(C)cc2)cc1,0,?,-16%,31%,24µM*
CC(C)C1CC(O)(C2(O)CCCCC2)ON1 (stereo unspecified),-10,-1%,-25%,?,3.4µM*
COc1cc2c(cc1OC)CN(C(=O)CSc1ccccc1C)CC2,0,-4%,-30%,-8%,27µM*
COc1ccc(C(=S)N2CCN(c3ccccc3C)CC2)cc1,3,-13%,-24%,-1%,21µM*
COc1ccc(NC(=O)C2=CC(c3ccc(C)cc3)=NS(=O)(=O)N2C)cc1OC,5,?,-5%,-6%,3%
COc1ccc(C(=S)N2CCNCC2)cc1,3,4%,-2%,6%,-2%
CSC1=NC=C(C#N)C2=NC(c3ccc(Cl)cc3)NN12 (stereo unspecified),-1,/,/,13µM*,-19%
Cc1ccc(S(=O)(=O)N2CCN(c3nc(-c4cccnc4)nc4ccccc34)CC2)cc1,/,/,-9%,/,/
COC(=O)CCC(=O)OC1(C)C(=O)C=C2C=C(c3ccsc3)OC=C2C1=O (stereo unspecified),-14,/,-19%,13µM*,?
CC(NC(=O)Nc1ccc(O)cc1)(C(F)(F)F)C(F)(F)F,-51*,-2%,-9%,43%,-4%
CCOC(=O)c1csc(NC(=O)C2CCCN(S(=O)(=O)c3ccccc3[N+](=O)[O-])C2)n1 (stereo unspecified),-3,/,/,/,/
CC(Oc1ccccc1)C(=O)N1CCC2(CC1)Oc1ccc(F)cc1C(=O)C21CC(c2ccccc2)=NO1 (stereo unspecified),2,/,?,12%,21µM*
O=C(Nc1n[nH]c(=S)s1)c1ccco1,-9,32µM*,-23%,-13%,?
N#CC1=C(N)C(C#N)(C#N)C(c2ccncc2)C2CN(C(=O)OCc3ccccc3)CC=C12 (stereo unspecified),-7,11%,?,-2%,-14%
CN(Cc1ccccc1)C(=O)NC1CCCCC1,2,-4%,18%,2%,-4%
NC[C@H]1O[C@H](O[C@H]2[C@H](O)[C@@H](O[C@H]3O[C@H](CO)[C@@H](O)[C@H](N)[C@H]3O)[C@H](N)C[C@@H]2N)[C@H](N)[C@@H](O)[C@@H]1O,i,/,/,/,/
CCCc1cc(=O)oc2c(C)c3c(cc12)CN(CCc1ccc(Cl)cc1)CO3,-4,-13%,8%,18%,/
COc1ccc(S[C@]2(C(=O)N3CCN(c4ncccn4)CC3)CC(=O)N(C(=O)c3ccccc3)[C@@H]2c2ccc(OC)cc2)cc1,-3,/,/,/,/
COCCc1ccccn1,1,/,/,/,/
Cc1cccc(NC(=S)NCCc2ccccc2)n1,-2,3%,-5%,-15%,34µM*
OC[C@H](O)[C@H](O)[C@@H](O)[C@@H](O)[C@@H]1SC(c2ccccc2)=NN1c1ccccc1,4,-3%,22µM*,-5%,?
CNc1ccc2c3c(cccc13)C(=O)N(C)C2=O,0,-11%,15%,-1%,3µM*
SMILES,PI4K2A inh,GCN5L2 inh,VDR inhibitor,GLS inh,PLK1 PBD block
Cc1cc(C)n(-c2nc3c(c(=O)[nH]c(=O)n3C)n2CCc2ccccc2)n1,-4,-4%,-9%,-13%,30µM*
O=c1c(C(c2ccc(O)cc2)c2c(O)nc3n(c2=O)CCS3)c(O)nc2n1CCS2,?,-4%,?,39%,6µM*
CCN(CC)C(=O)CSc1nc(-c2cccs2)cc(-c2cccs2)c1C#N,3,-20%,?,?,12µM*
O=C(Nc1ccc2c(c1)Cc1ccccc1-2)NC1CCCCN(Cc2cccc(Cl)c2)C1=O (stereo unspecified),3,/,/,/,/
CC(=O)/C=C1\C(=O)N(C)c2ccccc21,-17,?,25µM*,/,/
O=C(CNC(=O)c1ccccc1)OCC(=O)c1ccc2ccccc2c1,/,/,-10%,/,/
O=C(COc1ccc2ccccc2c1)Nc1cccc(C(=O)Nc2ccccc2C(=O)O)c1,0,-12%,-8%,6%,24µM*
CCOC(=O)/C=C/C(=O)OCC(=O)Nc1c(Cl)cccc1Cl,-2,-7%,?,6%,-27%
COc1ccccc1NS(=O)(=O)c1cc(N2Cc3ccccc3C2=N)ccc1N1CCOCC1,3,-4%,-6%,-14%,21µM*
CC(C)(C)n1nnnc1C(c1ccccc1)N1CCN(c2ccccc2)CC1 (stereo unspecified),5,/,/,2%,-13%
CCCCn1c(N)c(N(CCC(C)C)C(=O)C2CC(=O)N(c3ccc4c(c3)OCCO4)C2)c(=O)[nH]c1=O (stereo unspecified),-2,-1%,19%,-6%,12µM*
CC(C)NC(=O)NC(=O)COc1ncnc2sccc12,3,0%,?,42%,27µM*
CCN(/C(N)=N/c1nc(C)cc(C)n1)c1ccccc1,3,2%,?,15%,27µM*
CCCCCCC(=O)n1ccc2ccc(-c3ccc4ccn(Cc5ccc(OC)cc5)c4c3)cc21,-2,/,/,/,/
CC(C)C[C@H](NC(=O)[C@@H]1CCCN1C(=O)[C@H](Cc1ccccc1)NC(=O)[C@H](C)NC(=O)[C@H](CCC(=O)O)NC(=O)[C@H](C)NC(=O)[C@H](CO)NC(=O)[C@H](CCC(=O)O)NC(=O)[C@H](CC(=O)O)NC(=O)[C@H](CCC(=O)O)NC(=O)[C@H](C)NC(=O)CNC(=O)[C@H](CC(N)=O)NC(=O)[C@@H]1CCCN1C(=O)[C@H](Cc1ccc(O)cc1)NC(=O)[C@@H](NC(=O)[C@H](CCCCN)NC(=O)[C@@H](NC(=O)[C@@H]1CCCN1C(=O)[C@@H](N)CCCNC(=N)N)C(C)C)C(C)C)C(=O)N[C@@H](CCC(=O)O)C(=O)N[C@@H](Cc1ccccc1)C(=O)O,/,0%,-4%,/,/
O=C(NCCc1ccccc1)NC1CCCCC1,1,-4%,-3%,6%,4%
Cc1nn(-c2ccc(F)cc2)c(Cl)c1C(=O)NCC1CCCO1 (stereo unspecified),0,2%,89µM*,1%,-14%
CCCCC/C=C\C/C=C\C=C\[C@@H](O)C/C=C\CCCC(=O)O,/,/,7%,/,/
Cc1cc(C=O)c(C)n1-c1cc(C(=O)O)cc(C(=O)O)c1,-5,-9%,10%,18µM*,?
Cc1ccc(C2C3=C(CCCC3=O)Nc3[nH]c(=S)[nH]c(=O)c32)cc1 (stereo unspecified),-2,22µM*,89µM*,?,?
O=C(CS(=O)(=O)Cc1ccccc1)N1CCN(c2cccc(C(F)(F)F)c2)CC1,-3,6%,-14%,-1%,30µM*
Cc1ccc(S(=O)(=O)Nc2ccc3c(c2)CCCN3C(=O)c2cccs2)cc1,0,13%,4%,8%,/
COc1ccc(NC(=O)C(C)Sc2cc(-c3ccccc3)nc(C)n2)cc1Cl (stereo unspecified),1,-14%,-1%,6%,/
CCOC(=O)CC[C@@H]1CC[C@]2(CCCN(C(=O)C3CCCC3)C2)O1,-2,/,/,/,/
Cc1cc(=O)nc2c3ccccc3n(CC(=O)NCCCN3CCCC3=O)n12,5,1%,-20%,9%,-24%
Cc1ccc(NC(=O)CSc2ccc(Br)cc2)cc1S(=O)(=O)N1CCOCC1,-2,-6%,-27%,2%,12µM*
